# TexasRed fluor: counter-screen for TRb-SRC2 inhibitors: fluorescence interference. TRb/SRC2 Texas Red total fluorescence interference. Potency, µM (top dose mostly 106 µM), for inactives: at the highest dose fluorescence change, negative = quenching. 0.29% of 280,000 active; active = well fitted curve in either direction with a large enough effect; inconclusive = small, poorly fitted or top-dose-only effect; also: potency is read from the fitted curve at half-maximal effect; % is scaled to controls: 0 for no effect and ±100 for the full control effect
#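 Human TRβ ligand-binding domain (0.6 uM) and Texas Red SRC2 peptide (20 nM) in Tris buffer with 1 uM T3 and 5% DMSO were incubated with pinned compound for 5 hr at ambient temperature. Total fluorescence was computed as S + 2P (555/632 nm).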
# MLL CXXC-DNA inh: blocks binding of human MLL CXXC domain to DNA; Q03164; MLL-CXXC / FITC-HOXA9 DNA fluorescence polarization; AID 2662; Potency, µM (highest dose often 115 µM), for the others: at the highest dose activity change, negative = inhibition, most hits filed as inhibitors; 0.037% of 290,000 active; active = well fitted inhibition curve with a large enough effect in the polarisation, with a control signal flat, not every such curve was filed as active; inconclusive = small, poorly fitted or top-dose-only effect, or effect the other way, or a change in a side signal; inactive = no such curve, though single readings can be large or run the other way; the % refers to the polarisation; also: potency is read from the fitted curve at half-maximal effect
#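 Steps: dispense CXXC domain solution (7 uM) → pin compounds or unlabeled HOX-A9 DNA control → 5 min ambient → add FLSN-HOX-A9 solution (50 nM) → spin → 30 min ambient → fluorescence polarization. Tris pH 7.5/NaCl/DTT/BSA buffer.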
# Menin MLL FP FL: displaces fluorescein MLL peptide from human menin | Fluorescence polarization, fluorescein-MLL peptide displacement from menin | FP activity change, % at 61.4 µM | 290,000 tested, under 10 active | AID 1766; active = well fitted curve in the direction sought with a large enough effect in the polarisation, not every such curve was filed as active; inconclusive = small, poorly fitted or top-dose-only effect, or effect the other way, or a change in a side signal; inactive = no such curve, though single readings can be large or run the other way; the % refers to the polarisation; also: % of control where 0% means no effect
# Menin MLL FP TR: menin-MLL binding inhibition, Texas Red mutant peptide; 0.23% of 270,000 active; Menin + Texas Red MLL mutant peptide, fluorescence polarization; O00255; Potency, µM (highest dose often 61.6 µM), for the others: at the top dose FP activity change, negative = inhibition, most hits filed as inhibitors; AID 1768; active = well fitted inhibition curve with a large enough effect in the polarisation, with a control signal flat, not every such curve was filed as active; inconclusive = small, poorly fitted or top-dose-only effect, or effect the other way, or a change in a side signal; inactive = no such curve, though single readings can be large or run the other way; the % refers to the polarisation; also: potency is read from the fitted curve at half-maximal effect; % of control where 0% means no effect
# RGS12 GoLoco inh-1: inhibitors of human Gai1-RGS12 GoLoco interaction (red fluorophore); 0.44% of 230,000 active; Potency, µM (top dose mostly 61.6 µM), without a hit: at the top dose activity, negative = inhibition, most hits filed as inhibitors; P63096; Gai1:RGS12 GoLoco peptide FP, rhodamine, 10 min; active = well fitted inhibition curve with a large enough effect, not every such curve was filed as active; inactive = no such curve, though single readings can be large or run the other way; also: potency is read from the fitted curve at half-maximal effect; % is scaled to controls: 0 for no effect and ±100 for the full control effect; nearly all actives have a fitted effect of over 30% in size
# Target sequence (P63096 whole entry, looked up): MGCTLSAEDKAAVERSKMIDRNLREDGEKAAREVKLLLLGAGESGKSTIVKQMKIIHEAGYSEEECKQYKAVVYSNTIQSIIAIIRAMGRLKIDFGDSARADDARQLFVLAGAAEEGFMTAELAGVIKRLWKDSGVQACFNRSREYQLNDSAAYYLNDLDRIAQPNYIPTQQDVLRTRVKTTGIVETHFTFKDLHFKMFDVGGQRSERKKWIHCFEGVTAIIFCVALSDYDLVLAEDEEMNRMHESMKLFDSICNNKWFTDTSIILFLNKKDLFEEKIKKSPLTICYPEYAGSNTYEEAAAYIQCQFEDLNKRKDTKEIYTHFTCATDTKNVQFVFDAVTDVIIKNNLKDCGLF
# TRb-SRC2 inh: disrupts binding of human TR beta to SRC2; TRbeta-SRC2 peptide binding, fluorescence polarization; receptor liganded with 1 µM T3; P10828; 0.065% of 280,000 active; Potency, µM (highest dose often 106 µM), without a hit: at the highest dose activity change, negative = inhibition, actives largely listed as inhibitors; AID 1469;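 also: potency is read from the fitted curve at half-maximal effect; plate controls were bound peptide for no effect and peptide without receptor for full effect; nearly all actives have a fitted effect of over 50% in size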
#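 Assay buffer: 20 mM Tris-HCl, 100 mM NaCl, 10% glycerol, 1 mM EDTA, 0.01% NP-40, 1 mM DTT, 1 uM T3, 5% DMSO; TRb LBD 0.6 uM, Texas Red SRC2 20 nM; FP after 5 hr.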
# RGS12 GoLoco inh-2: disrupts Gai1 binding to human RGS12 GoLoco peptide; shares compounds with RGS12 GoLoco inh-1; Gai1/rhodamine-RGS12 GoLoco peptide fluorescence polarization; Potency, µM (doses to about 57.1 µM), for the others: at the top dose activity, negative = inhibition, hits mostly inhibitors; 50% of 110 active
# Active calls of the source: *; i = inactive; ? = inconclusive; · = no result given; ! = a repeat was not active; [ ] = remark or other dose. Rows were chosen to be rich in hits. Some 0.5% of all compounds tested hit in one or more screens of this group. Unless noted, calls follow the shape of the dose curve; as a rule, active = well fitted curve in the direction sought with a large enough effect; inconclusive = small, poorly fitted or top-dose-only effect, or another doubt; inactive = no such curve, though single readings can be large; an effect the other way counts as inactive or inconclusive.
SMILES,TexasRed fluor,MLL CXXC-DNA inh,Menin MLL FP FL,Menin MLL FP TR,RGS12 GoLoco inh-1,TRb-SRC2 inh,RGS12 GoLoco inh-2
C=CCn1c(=O)[nH]c2nc3cc(N=CN(C)C)c(C)cc3nc2c1=O,-2%,?,?,·,28µM*,-9%,28µM*
Cc1[nH]c2ccccc2c1/C=C/c1cc[n+](C)cc1,-7%,?,?,13%,2.8µM*,-1%,·
CC(=O)N1CCN(C(=S)c2cccc([N+](=O)[O-])c2)CC1,-2%,4%,1,1%,0%,8%,·
COc1ccc(S(=O)(=O)N2CCC(n3c(C)nc4cccnc43)CC2)cc1Cl,0%,·,·,·,·,11%,·
Nc1ccc2nc(CCc3ccccc3)[nH]c2c1,-3%,17%,5,-9%,84%,2%,·
COc1ccccc1OCc1nc(-c2cccc(C)c2)no1,-10%,·,·,·,·,3%,·
CCOc1cccc2sc(N(CCN(CC)CC)C(=O)c3ccco3)nc12,14µM*[quencher],·,·,·,·,-11%,·
O=C1NCc2c1c1c3ccccc3[nH]c1c1[nH]c3ccccc3c21,·,·,·,·,·,·,7%
O=C(O)CCCCCCCCCCC(=O)O,1%[201 µM],·,·,·,·,7%[201 µM],·
O=C(CSc1nnc(-c2ccco2)c(-c2ccco2)n1)Nc1ccccc1,45µM*[quencher],?,?,?,6%,-6%,·
C=CC(=O)OCCOCC(CC)(COCCOC(=O)C=C)COCCOC(=O)C=C,1%[201 µM],·,·,·,·,?,·
COc1ccc(/C=N/Nc2cc(C)nc3ccc(OC)cc23)c(OC)c1,·,?,-10,13µM*,·,·,·
CCOC(=O)c1cc(CC)sc1NC(=O)COc1ccc2c(C)cc(=O)oc2c1,-1%,-2%,2,-4%,-3%,1%,·
COc1ccc(OC)c(NC(=O)c2cc(S(=O)(=O)N3CCCCC3)c[nH]2)c1,·,14%,-2,-23%,·,·,·
CCN(CC)c1ccc(/C=C/C(=O)C2C(=O)C=C(C)OC2=O)cc1 (stereo not drawn),32µM*[fluorescent],?,?,?,i,?,·
N[C@H](Cc1ccc(O)c(O)c1)C(=O)O,28µM*![quencher],-14%,2,?,-8%,0%,·
CCOc1ccccc1NC(=O)COC(=O)Cc1cccs1,·,5%,0,10%,·,·,·
COc1ccc(-c2nn(CC(=O)Nc3ccc(Cl)c(Cl)c3)c(=O)c3ccccc23)cc1,1%,17%,6,10µM*,31%,2%,·
COc1cc(/C=N/NC(=O)c2cc(-c3ccco3)nc3ccccc23)cc(OC)c1O,-6%,0%,2,·,-2%,-2%,·
CC(=O)c1cccc(NS(=O)(=O)c2cc3c(cc2C)n(C)c(=O)c(=O)n3C)c1,3%,·,·,·,·,6%,·
CCC(Cn1nnc2ccccc2c1=O)NC(=O)Nc1ccc(C)cc1C (stereo not drawn),0%,·,·,·,·,-5%,·
CCOc1ccc(C(=O)N/N=C/c2ccc(-c3ccc(S(=O)(=O)Nc4ncccn4)cc3)o2)cc1,-6%,-1%,8,·,30%,-13%,·
Cc1cc(C)nc(SCC(=O)Nc2ccc(N3CCOCC3)cc2)n1,-2%,4%,3,-16%,5µM*,-2%,4.5µM*
CCn1cc(/C=C(\NC(=O)c2ccc(C)cc2)C(=O)NCCCn2ccnc2)c2ccccc21,-4%,·,·,·,·,8%,·
CC(=O)c1c(-c2ccccc2)[nH]c2ccccc12,·,4%,4,-30%,·,·,·
COc1ccccc1CNS(=O)(=O)c1ccc2c(c1)CC(C)N2C(=O)C1CCC1 (stereo not drawn),22µM*[quencher],4%,-1,-2%,·,-10%,·
Cc1ccccc1-n1c(SCC(=O)c2cc(C)n(C)c2C)nnc1-c1cccnc1,0%,13%,3,-12%,49%,9%,·
